# Laboratory results published in paper PMC7862700, “An all-to-all approach to the identification of sequence-specific readers for epigenetic DNA modifications on cytosine”.
# What was measured:
# Experiment in all cases: DAPPL (digital affinity profiling via proximity ligation, sequencing); 10 mM Tris-HCl pH 7.5, 50 mM NaCl, 1 mM DTT, 4% glycerol, room temperature, 30 min; GST-TFs on glutathione beads, 16-mer random dsDNA library, 0.1% formaldehyde crosslink after washing; high values mean tight binding
# FLI1 = target: T1, FLI1 (Homo sapiens, UniProt Q01543 1-452); conditions: protein: recombinant; tags: N-terminal GST; dsDNA, one strand shown
# T1 sequence: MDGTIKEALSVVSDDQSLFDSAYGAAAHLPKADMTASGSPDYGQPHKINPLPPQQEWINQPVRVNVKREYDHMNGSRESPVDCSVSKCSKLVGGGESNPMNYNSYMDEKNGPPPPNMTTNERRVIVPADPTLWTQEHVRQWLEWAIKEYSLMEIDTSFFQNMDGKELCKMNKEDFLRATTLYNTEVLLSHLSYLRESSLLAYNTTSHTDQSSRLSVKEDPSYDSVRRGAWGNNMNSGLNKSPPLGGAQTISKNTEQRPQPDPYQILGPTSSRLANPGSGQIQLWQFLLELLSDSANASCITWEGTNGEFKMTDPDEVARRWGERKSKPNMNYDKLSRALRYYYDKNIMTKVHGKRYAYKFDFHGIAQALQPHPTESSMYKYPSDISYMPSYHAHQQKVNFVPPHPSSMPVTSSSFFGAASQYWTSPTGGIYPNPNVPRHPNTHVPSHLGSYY
# Outline: (§1)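 In yeast, human transcription factors were expressed with a GST fusion, then pulled down on glutathione beads and given DNA barcodes. Pooled with a tag-only sample, they were exposed to 200 nmole of a 16-mer random double-stranded DNA library (Tris/NaCl/DTT/glycerol buffer, room temperature, 30 min), washed, crosslinked with 0.1% formaldehyde, proximity-ligated using BsaI/T4 ligase for 1 h at 37 °C, PCR-amplified and read on an Illumina NextSeq500. Each hexamer's frequency of reads for a factor, divided by the matching frequency for the tag-only sample, gives the binding signal.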
# ELK1 = target: T2, ELK1 (Homo sapiens, UniProt P19419 1-428); conditions: protein: recombinant; tags: N-terminal GST; dsDNA, one strand shown
# T2 sequence: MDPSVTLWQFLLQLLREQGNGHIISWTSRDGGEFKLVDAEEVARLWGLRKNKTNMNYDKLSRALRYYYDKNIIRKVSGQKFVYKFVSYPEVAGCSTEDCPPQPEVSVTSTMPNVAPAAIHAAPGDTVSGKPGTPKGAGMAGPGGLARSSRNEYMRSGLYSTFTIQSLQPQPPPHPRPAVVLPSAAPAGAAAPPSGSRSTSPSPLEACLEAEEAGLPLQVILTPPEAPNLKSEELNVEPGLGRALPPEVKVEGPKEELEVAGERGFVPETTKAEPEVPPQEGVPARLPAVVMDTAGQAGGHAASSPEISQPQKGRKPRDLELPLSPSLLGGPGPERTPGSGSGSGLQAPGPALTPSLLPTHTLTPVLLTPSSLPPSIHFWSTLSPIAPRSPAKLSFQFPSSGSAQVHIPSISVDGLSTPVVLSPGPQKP
# Outline: as §1
# GABPA = target: T3, GABPA (Homo sapiens, UniProt Q06546 1-454); conditions: protein: recombinant; tags: N-terminal GST; dsDNA, one strand shown
# T3 sequence: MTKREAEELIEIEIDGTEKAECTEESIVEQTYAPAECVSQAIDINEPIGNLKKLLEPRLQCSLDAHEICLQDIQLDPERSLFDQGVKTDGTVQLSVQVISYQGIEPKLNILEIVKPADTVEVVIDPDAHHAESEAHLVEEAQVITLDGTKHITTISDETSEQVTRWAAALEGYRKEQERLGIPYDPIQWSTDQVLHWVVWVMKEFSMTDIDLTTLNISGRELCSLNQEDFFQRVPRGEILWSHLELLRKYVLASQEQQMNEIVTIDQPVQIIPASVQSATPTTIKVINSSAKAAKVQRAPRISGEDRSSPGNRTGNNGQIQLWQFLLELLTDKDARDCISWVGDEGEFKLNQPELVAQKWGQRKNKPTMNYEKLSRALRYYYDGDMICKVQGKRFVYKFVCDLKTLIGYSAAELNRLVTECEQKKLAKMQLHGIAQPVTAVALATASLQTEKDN
# Outline: as §1
# ERG = target: T4, ERG (Homo sapiens, UniProt P11308 1-479); conditions: protein: recombinant; tags: N-terminal GST; dsDNA, one strand shown
# T4 sequence: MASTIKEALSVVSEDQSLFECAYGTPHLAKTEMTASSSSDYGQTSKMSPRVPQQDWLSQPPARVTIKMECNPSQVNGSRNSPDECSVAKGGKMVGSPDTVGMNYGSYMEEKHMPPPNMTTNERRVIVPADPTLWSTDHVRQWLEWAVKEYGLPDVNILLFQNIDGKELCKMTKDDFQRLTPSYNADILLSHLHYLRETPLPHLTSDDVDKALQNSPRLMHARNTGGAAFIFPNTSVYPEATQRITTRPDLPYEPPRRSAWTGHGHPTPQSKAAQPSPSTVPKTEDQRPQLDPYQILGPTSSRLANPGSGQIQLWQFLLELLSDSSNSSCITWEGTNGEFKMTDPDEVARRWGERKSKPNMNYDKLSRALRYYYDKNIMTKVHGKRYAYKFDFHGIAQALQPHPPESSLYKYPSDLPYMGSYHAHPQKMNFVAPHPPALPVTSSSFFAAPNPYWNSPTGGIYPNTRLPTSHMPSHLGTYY
# Outline: as §1
# ELF1 = ELF1 (Homo sapiens, UniProt P32519 1-619); conditions: protein: recombinant; tags: N-terminal GST; dsDNA, one strand shown
# Chain of ELF1 (P32519 whole entry): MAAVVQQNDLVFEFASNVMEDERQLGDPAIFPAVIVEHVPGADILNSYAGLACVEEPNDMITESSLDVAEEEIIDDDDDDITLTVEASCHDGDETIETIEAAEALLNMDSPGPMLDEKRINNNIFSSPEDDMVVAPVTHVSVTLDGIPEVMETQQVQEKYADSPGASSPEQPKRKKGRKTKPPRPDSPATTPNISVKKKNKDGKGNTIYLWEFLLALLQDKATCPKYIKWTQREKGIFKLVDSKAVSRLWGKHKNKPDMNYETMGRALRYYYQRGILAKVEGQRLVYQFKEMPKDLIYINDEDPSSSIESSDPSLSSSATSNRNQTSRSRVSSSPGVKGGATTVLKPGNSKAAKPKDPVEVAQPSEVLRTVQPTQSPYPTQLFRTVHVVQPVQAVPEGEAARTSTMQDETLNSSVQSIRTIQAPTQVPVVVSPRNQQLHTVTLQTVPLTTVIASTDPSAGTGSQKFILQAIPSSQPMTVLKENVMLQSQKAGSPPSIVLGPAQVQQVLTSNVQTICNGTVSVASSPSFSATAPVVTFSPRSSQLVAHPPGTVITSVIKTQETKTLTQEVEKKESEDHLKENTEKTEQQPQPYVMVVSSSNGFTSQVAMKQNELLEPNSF
# Outline: as §1
# EHF = target: T5, EHF (Homo sapiens, UniProt Q9NZC4 1-300); conditions: protein: recombinant; tags: N-terminal GST; dsDNA, one strand shown
# T5 sequence: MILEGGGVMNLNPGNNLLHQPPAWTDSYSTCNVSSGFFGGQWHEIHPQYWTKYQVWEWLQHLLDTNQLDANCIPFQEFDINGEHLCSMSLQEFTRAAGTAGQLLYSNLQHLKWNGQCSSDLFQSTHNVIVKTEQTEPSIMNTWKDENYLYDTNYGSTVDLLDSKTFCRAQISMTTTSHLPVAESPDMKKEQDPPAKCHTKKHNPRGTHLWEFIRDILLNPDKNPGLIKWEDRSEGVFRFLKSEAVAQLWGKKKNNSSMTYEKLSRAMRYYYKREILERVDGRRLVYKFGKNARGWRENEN
# Outline: as §1
# SPI1 = SPI1 (Homo sapiens, UniProt P17947 1-270); conditions: protein: recombinant; tags: N-terminal GST; dsDNA, one strand shown
# Outline: as §1
# SPIB = SPIB (Homo sapiens, UniProt Q01892 1-262); conditions: protein: recombinant; tags: N-terminal GST; dsDNA, one strand shown
# Chain of SPIB (Q01892 whole entry): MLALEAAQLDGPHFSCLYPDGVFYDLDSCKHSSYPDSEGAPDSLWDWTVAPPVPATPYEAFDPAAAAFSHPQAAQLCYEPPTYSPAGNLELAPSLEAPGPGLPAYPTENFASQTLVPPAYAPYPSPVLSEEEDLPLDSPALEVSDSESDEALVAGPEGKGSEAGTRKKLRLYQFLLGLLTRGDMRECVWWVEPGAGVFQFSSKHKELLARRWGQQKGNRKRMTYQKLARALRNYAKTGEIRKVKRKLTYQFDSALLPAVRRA
# Outline: as §1
# ELK3 = target: T6, ELK3 (Homo sapiens, UniProt P41970 1-407); conditions: protein: recombinant; tags: N-terminal GST; dsDNA, one strand shown
# T6 sequence: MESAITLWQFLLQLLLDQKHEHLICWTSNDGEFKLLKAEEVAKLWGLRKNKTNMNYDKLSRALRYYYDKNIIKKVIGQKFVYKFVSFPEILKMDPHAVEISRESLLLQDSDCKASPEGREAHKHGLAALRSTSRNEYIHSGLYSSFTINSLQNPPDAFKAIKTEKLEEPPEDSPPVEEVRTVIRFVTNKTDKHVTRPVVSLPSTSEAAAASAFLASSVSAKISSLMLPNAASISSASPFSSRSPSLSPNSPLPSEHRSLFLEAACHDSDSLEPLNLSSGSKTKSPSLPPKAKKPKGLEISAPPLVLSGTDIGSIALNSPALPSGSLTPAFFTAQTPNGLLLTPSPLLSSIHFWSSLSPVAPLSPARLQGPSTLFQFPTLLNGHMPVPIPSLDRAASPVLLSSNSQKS
# Outline: as §1
# FEV = target: T7, FEV (Homo sapiens, UniProt Q99581 1-238); conditions: protein: recombinant; tags: N-terminal GST; dsDNA, one strand shown
# T7 sequence: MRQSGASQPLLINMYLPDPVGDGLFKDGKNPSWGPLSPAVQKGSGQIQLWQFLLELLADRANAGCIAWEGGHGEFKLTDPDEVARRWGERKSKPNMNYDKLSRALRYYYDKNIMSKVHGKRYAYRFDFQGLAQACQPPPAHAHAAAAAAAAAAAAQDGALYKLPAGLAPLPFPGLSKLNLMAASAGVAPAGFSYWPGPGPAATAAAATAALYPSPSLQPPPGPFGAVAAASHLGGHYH
# Outline: as §1
# ETV5 = ETV5 (Homo sapiens, UniProt P41161 1-510); conditions: protein: recombinant; tags: N-terminal GST; dsDNA, one strand shown
# Chain of ETV5 (P41161 whole entry): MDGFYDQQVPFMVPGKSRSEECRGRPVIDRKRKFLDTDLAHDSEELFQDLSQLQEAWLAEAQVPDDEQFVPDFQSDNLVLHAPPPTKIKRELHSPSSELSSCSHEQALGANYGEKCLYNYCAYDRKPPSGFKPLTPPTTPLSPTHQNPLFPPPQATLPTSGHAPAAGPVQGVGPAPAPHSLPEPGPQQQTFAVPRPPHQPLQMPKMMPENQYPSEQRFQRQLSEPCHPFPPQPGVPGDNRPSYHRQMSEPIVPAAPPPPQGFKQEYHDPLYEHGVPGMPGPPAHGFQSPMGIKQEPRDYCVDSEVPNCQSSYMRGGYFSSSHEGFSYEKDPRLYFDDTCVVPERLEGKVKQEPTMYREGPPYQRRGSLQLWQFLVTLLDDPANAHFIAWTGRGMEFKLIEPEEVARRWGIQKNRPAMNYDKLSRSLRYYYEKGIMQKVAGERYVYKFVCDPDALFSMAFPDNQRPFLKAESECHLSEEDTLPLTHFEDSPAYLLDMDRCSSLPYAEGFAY
# Outline: as §1
# HSF1 = HSF1 (Homo sapiens, UniProt Q00613 1-529); conditions: protein: recombinant; tags: N-terminal GST; chain copies: 3; dsDNA, one strand shown
# Chain of HSF1 (Q00613 whole entry): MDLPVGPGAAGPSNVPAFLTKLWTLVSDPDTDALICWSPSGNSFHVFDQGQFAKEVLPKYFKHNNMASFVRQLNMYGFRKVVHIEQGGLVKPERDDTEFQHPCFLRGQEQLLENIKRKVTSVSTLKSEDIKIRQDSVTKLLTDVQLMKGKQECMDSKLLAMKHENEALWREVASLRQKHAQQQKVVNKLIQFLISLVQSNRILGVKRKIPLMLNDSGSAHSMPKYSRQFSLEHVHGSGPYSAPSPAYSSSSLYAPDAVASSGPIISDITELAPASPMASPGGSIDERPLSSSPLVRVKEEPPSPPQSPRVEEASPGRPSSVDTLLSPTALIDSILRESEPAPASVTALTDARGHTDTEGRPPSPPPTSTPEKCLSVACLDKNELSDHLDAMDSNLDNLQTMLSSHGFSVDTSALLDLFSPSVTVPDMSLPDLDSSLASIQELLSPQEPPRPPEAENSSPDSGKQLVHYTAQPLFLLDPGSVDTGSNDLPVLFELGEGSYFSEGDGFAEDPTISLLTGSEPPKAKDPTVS
# Outline: as §1
# SPIC = target: T8, SPIC (Homo sapiens, UniProt Q8N5J4 1-248); conditions: protein: recombinant; tags: N-terminal GST; dsDNA, one strand shown
# T8 sequence: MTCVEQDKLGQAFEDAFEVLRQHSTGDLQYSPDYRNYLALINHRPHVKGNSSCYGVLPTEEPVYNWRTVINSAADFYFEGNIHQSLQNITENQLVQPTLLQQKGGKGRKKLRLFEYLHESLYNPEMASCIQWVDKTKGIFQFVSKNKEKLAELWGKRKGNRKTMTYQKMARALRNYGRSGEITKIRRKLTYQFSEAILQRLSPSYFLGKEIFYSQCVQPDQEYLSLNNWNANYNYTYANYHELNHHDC
# Outline: as §1
# ELF4 = ELF4 (Homo sapiens, UniProt Q99607 1-663); conditions: protein: recombinant; tags: N-terminal GST; dsDNA, one strand shown
# Chain of ELF4 (Q99607 whole entry): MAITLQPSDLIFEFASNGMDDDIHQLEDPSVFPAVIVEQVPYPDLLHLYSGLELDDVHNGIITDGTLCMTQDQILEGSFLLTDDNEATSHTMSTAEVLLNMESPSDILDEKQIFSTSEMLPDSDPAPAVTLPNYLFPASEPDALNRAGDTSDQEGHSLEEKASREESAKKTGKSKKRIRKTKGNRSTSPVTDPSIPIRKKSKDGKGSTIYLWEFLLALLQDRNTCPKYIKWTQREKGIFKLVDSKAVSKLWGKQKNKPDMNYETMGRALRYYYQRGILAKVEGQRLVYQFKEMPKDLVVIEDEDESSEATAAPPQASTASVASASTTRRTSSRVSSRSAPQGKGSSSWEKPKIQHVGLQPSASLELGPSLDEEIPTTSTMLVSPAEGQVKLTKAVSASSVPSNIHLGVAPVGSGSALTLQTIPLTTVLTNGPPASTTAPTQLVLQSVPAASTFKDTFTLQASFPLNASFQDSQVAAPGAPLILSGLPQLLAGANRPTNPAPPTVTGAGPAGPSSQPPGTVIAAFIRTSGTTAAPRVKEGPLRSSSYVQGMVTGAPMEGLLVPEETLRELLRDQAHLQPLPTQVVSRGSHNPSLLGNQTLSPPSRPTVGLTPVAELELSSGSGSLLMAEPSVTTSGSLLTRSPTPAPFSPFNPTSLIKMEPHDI
# Outline: as §1
# ELK4 = target: T9, ELK4 (Homo sapiens, UniProt P28324-2 1-405); conditions: protein: recombinant; tags: N-terminal GST; dsDNA, one strand shown
# T9 sequence: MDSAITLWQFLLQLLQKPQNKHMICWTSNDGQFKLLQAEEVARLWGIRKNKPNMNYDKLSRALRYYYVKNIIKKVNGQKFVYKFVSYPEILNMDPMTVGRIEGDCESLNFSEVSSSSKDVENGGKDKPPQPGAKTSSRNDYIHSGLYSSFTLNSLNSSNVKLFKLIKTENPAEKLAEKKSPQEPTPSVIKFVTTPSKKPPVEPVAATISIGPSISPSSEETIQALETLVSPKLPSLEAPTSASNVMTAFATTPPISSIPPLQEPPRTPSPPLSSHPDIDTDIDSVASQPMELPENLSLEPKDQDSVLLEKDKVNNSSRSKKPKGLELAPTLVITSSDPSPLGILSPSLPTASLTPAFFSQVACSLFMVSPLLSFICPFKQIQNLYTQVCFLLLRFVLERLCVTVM
# Outline: as §1
# ETV2 = target: T10, ETV2 (Homo sapiens, UniProt O00321 1-342); conditions: protein: recombinant; tags: N-terminal GST; dsDNA, one strand shown
# T10 sequence: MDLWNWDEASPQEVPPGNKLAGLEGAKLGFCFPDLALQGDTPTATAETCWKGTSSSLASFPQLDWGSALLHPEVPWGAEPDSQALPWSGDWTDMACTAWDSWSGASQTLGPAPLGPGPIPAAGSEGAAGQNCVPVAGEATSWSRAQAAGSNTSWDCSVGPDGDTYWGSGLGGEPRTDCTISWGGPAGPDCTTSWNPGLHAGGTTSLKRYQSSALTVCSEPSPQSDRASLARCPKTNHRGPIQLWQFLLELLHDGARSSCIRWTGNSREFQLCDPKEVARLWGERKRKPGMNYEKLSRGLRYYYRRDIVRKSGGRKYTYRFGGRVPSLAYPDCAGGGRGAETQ
# Outline: as §1
# ELF3 = target: T11, ELF3 (Homo sapiens, UniProt P78545 1-371); conditions: protein: recombinant; tags: N-terminal GST; dsDNA, one strand shown
# T11 sequence: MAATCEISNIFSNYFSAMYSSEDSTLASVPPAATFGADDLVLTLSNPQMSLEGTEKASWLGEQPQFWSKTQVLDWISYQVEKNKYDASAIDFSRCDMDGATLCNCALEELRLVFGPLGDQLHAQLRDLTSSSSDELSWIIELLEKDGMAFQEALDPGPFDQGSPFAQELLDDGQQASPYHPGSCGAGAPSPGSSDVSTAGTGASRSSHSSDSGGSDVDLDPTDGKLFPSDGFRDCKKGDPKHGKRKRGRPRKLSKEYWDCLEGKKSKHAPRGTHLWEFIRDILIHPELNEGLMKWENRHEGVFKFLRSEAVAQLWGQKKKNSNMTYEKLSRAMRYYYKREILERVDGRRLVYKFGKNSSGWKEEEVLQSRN
# Outline: as §1
# CRX = CRX (Homo sapiens, UniProt O43186 1-299); conditions: protein: recombinant; tags: N-terminal GST; dsDNA, one strand shown
# Chain of CRX (O43186 whole entry): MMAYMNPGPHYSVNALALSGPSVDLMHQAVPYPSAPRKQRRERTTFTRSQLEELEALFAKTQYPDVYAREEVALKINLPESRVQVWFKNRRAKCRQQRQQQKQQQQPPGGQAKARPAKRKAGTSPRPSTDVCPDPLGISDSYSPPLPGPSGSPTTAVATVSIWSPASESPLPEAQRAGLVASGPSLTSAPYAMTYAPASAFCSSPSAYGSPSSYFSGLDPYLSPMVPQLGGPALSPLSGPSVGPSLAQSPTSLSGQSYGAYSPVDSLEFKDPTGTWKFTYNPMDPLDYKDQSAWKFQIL
# Outline: as §1
# ETV1 = ETV1 (Homo sapiens, UniProt P50549 1-477); conditions: protein: recombinant; tags: N-terminal GST; dsDNA, one strand shown
# Chain of ETV1 (P50549 whole entry): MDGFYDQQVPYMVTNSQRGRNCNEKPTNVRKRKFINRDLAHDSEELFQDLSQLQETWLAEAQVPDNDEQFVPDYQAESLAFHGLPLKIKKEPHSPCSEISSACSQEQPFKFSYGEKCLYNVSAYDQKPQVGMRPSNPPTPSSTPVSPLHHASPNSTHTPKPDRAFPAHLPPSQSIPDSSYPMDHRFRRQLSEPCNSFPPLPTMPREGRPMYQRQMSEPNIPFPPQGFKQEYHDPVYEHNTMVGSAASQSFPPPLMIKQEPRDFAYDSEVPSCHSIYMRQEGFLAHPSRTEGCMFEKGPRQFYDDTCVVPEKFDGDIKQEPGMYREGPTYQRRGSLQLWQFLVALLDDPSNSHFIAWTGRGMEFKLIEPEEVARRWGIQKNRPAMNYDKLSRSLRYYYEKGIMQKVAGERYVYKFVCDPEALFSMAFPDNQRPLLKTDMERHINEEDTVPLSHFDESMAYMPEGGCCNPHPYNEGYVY
# Outline: as §1
sequence,measurement,setting,value
AACCTG,binding signal,FLI1,"1.19 fold enrichment (6-mer frequency, TF over GST control)"
same,binding signal,ELK1,"1.2 fold enrichment (6-mer frequency, TF over GST control)"
same,binding signal,GABPA,"1.17 fold enrichment (6-mer frequency, TF over GST control)"
same,binding signal,ERG,"1.09 fold enrichment (6-mer frequency, TF over GST control)"
same,binding signal,ELF1,"1.16 fold enrichment (6-mer frequency, TF over GST control)"
same,binding signal,EHF,"1.22 fold enrichment (6-mer frequency, TF over GST control)"
same,binding signal,SPI1,"1.27 fold enrichment (6-mer frequency, TF over GST control)"
same,binding signal,SPIB,"1.12 fold enrichment (6-mer frequency, TF over GST control)"
same,binding signal,ELK3,"1.21 fold enrichment (6-mer frequency, TF over GST control)"
same,binding signal,FEV,"1.2 fold enrichment (6-mer frequency, TF over GST control)"
same,binding signal,ETV5,"1.16 fold enrichment (6-mer frequency, TF over GST control)"
same,binding signal,HSF1,"1.03 fold enrichment (6-mer frequency, TF over GST control)"
same,binding signal,SPIC,"1.04 fold enrichment (6-mer frequency, TF over GST control)"
same,binding signal,ELF4,"1.25 fold enrichment (6-mer frequency, TF over GST control)"
same,binding signal,ELK4,"1.3 fold enrichment (6-mer frequency, TF over GST control)"
same,binding signal,ETV2,"1.16 fold enrichment (6-mer frequency, TF over GST control)"
same,binding signal,ELF3,"1.12 fold enrichment (6-mer frequency, TF over GST control)"
same,binding signal,CRX,"1.1 fold enrichment (6-mer frequency, TF over GST control)"
same,binding signal,ETV1,"1.14 fold enrichment (6-mer frequency, TF over GST control)"
